The panel holds about 79,000 compounds, 15% with a hit somewhere; the sample as a whole holds those more often. A number with no mark means an inactive call. The source made the active and inactive calls. No stated cut-off is given here; in the data, active means growth inhibition above about 70%; inactive means the rest.
How the values were obtained:
[1] = NCI Yeast Anticancer Drug Screen. Data for the rad52 strain (AID 147);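 further: 0% = growth of vehicle-treated control cultures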; conditions: S. cerevisiae rad52 mutant growth inhibition, stronger effect = higher value
In short: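 Inhibition of yeast growth, referenced to vehicle controls, was the measured output for a strain with defective DNA damage repair.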

[2] = NCI Yeast Anticancer Drug Screen. Data for the wt1 strain (AID 149);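 further: 0% = growth of vehicle-treated wt1 cultures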; conditions: S. cerevisiae wt1 strain (SPY 50644) growth inhibition, stronger effect = higher value
In short: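 Using yeast strain wt1, compound-induced growth inhibition was determined against vehicle-treated cultures.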

[3] = NCI Yeast Anticancer Drug Screen. Data for the rad50EPP+ strain (AID 151);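 further: 0% = growth of vehicle-treated control cultures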; conditions: S. cerevisiae rad50 mutant strain, stronger effect = higher value
In short: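 Genetically defined yeast (rad50EPP+, DNA damage repair alteration) is grown with compound, and inhibition of growth is expressed relative to vehicle-treated controls.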

[4] = NCI Yeast Anticancer Drug Screen. Data for the rad50 strain (AID 155);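 further: 0% = growth of vehicle-only cultures of the same strain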; conditions: S. cerevisiae rad50 strain growth inhibition, stronger effect = higher value
In short: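 Relative growth inhibition (compound vs vehicle) was measured in yeast with a defined repair-gene alteration.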

[5] = NCI Yeast Anticancer Drug Screen. Data for the mec2-1 strain (AID 157); conditions: S. cerevisiae mec2-1 strain, stronger effect = higher value
In short: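 Each compound was tested on mec2-1 yeast, a strain altered in DNA damage repair or cell cycle control. Growth inhibition is reported relative to vehicle.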

[6] = NCI Yeast Anticancer Drug Screen. Data for the rad14 strain (AID 159);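 further: 0% = growth of vehicle-treated control cultures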; conditions: S. cerevisiae rad14 strain growth inhibition, stronger effect = higher value
In short: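 Screen for anticancer potential: a yeast strain altered in DNA damage repair is grown with compound, and reduced growth is quantified against vehicle controls.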

[7] = NCI Yeast Anticancer Drug Screen. Data for the sgs1 mgt1 strain (AID 161);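 further: 0% = growth of cultures given vehicle only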; conditions: S. cerevisiae sgs1 mgt1 strain, stronger effect = higher value
In short: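 Genetically altered yeast, compound exposure, growth inhibition relative to vehicle.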

[8] = NCI Yeast Anticancer Drug Screen. Data for the CLN2oe strain (AID 163);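 further: 0% = growth of vehicle-only control cultures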; conditions: S. cerevisiae CLN2oe strain, stronger effect = higher value
In short: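 First, the altered yeast strain was treated with each compound; second, its growth was measured; finally, inhibition was derived by comparison with vehicle controls.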

[9] = NCI Yeast Anticancer Drug Screen. Data for the cln2 rad14 strain (AID 165);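 further: 0% = growth equal to vehicle treated cultures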; conditions: S. cerevisiae cln2 rad14 strain, stronger effect = higher value
In short: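 Test compounds were added to cln2 rad14 yeast cultures; inhibition of growth was then determined by comparison with vehicle treatment.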

[10] = NCI Yeast Anticancer Drug Screen. Data for the bub3 strain (AID 167); conditions: S. cerevisiae bub3 mutant strain, stronger effect = higher value
In short: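 Screening used yeast with an engineered genetic alteration affecting cell cycle control. Compound-exposed cultures were compared with vehicle cultures, and reduced growth was taken as inhibition.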

[11] = NCI Yeast Anticancer Drug Screen. Data for the wt2 strain (AID 169);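 further: 0% = growth of vehicle-treated yeast cultures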; conditions: S. cerevisiae wt2 strain growth inhibition, stronger effect = higher value
In short: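 The panel's yeast strains carry defined changes in DNA repair or cell cycle genes. Each strain is grown with compound, and growth loss is scored relative to vehicle.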

[12] = NCI Yeast Anticancer Drug Screen. Data for the mlh1 strain (AID 171);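 further: 0% = growth of vehicle-treated control cultures of the same strain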; conditions: S. cerevisiae mlh1 strain growth inhibition, stronger effect = higher value
In short: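 Inhibition values reflect reduced yeast growth in the presence of compound, referenced to vehicle controls, using a strain chosen for its alteration in DNA repair or cell cycle control.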

[13] = NCI Yeast Anticancer Drug Screen. Data for the sgs1 strain (AID 173);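 further: 0% = growth of vehicle-only control cultures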; conditions: S. cerevisiae sgs1 mutant, stronger effect = higher value
In short: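 Vehicle-treated cultures served as reference for growth inhibition of a yeast strain altered in DNA damage repair or cell cycle control after compound exposure.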

[14] = NCI Yeast Anticancer Drug Screen. Data for the mlh1 rad18 strain (AID 175); conditions: S. cerevisiae mlh1 rad18 strain growth inhibition, stronger effect = higher value
In short: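 Inhibition values reflect reduced growth of mutant yeast versus vehicle-treated controls following compound exposure; the mutations affect DNA damage repair.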

[15] = NCI Yeast Anticancer Drug Screen. Data for the rad18 strain (AID 177); conditions: S. cerevisiae rad18 mutant growth inhibition, stronger effect = higher value
In short: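 Steps: expose repair-mutant yeast to compound; measure growth; express as inhibition relative to vehicle control.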

[16] = at 5.0 µM (retest, dose inferred, filed as 0.5)
[17] = at 50.0 µM (retest, dose inferred, filed as 5.0)

## CCOC(=O)C1=C(C)NC(C)=C(C(=O)OCC)C1c1ccc(C)cc1
[1]; at 1.2 µM
  growth inhibition: 27%
[1]; at 3.7 µM
  growth inhibition: 43%
[1]; at 11.0 µM
  growth inhibition: 64%
[1]; at 33.0 µM
  growth inhibition: 97% (active)
[1]; at 100.0 µM
  growth inhibition: 95% (active)
[2]; at 1.2 µM
  growth inhibition: 28%
[2]; at 3.7 µM
  growth inhibition: 19%
[2]; at 11.0 µM
  growth inhibition: 57%
[2]; at 33.0 µM
  growth inhibition: 97% (active)
[2]; at 100.0 µM
  growth inhibition: 96% (active)
[3]; at 1.2 µM
  growth inhibition: -21%
[3]; at 3.7 µM
  growth inhibition: -27%
[3]; at 11.0 µM
  growth inhibition: -25%
[3]; at 33.0 µM
  growth inhibition: -13%
[3]; at 100.0 µM
  growth inhibition: 27%
[4]; at 1.2 µM
  growth inhibition: 30%
[4]; at 3.7 µM
  growth inhibition: 31%
[4]; [16]
  growth inhibition: -24%
[4]; at 11.0 µM
  growth inhibition: 59%
[4]; at 33.0 µM
  growth inhibition: 96% (active)
[4]; [17]
  growth inhibition: 21%
[4]; at 50.0 µM
  growth inhibition: 88.7% (active)
[4]; at 100.0 µM
  growth inhibition: 96% (active)
[5]; at 1.2 µM
  growth inhibition: 27%
[5]; at 3.7 µM
  growth inhibition: -6%
[5]; [16]
  growth inhibition: -24%
[5]; at 11.0 µM
  growth inhibition: 39%
[5]; at 33.0 µM
  growth inhibition: 97% (active)
[5]; [17]
  growth inhibition: 7%
[5]; at 50.0 µM
  growth inhibition: 91.5% (active)
[5]; at 100.0 µM
  growth inhibition: 95% (active)
[6]; at 1.2 µM
  growth inhibition: 17%
[6]; at 3.7 µM
  growth inhibition: 14%
[6]; at 11.0 µM
  growth inhibition: 69%
[6]; at 33.0 µM
  growth inhibition: 96% (active)
[6]; at 100.0 µM
  growth inhibition: 93% (active)
[7]; [16]
  growth inhibition: -20%
[7]; [17]
  growth inhibition: 75% (active)
[7]; at 50.0 µM
  growth inhibition: 91.8% (active)
[8]; at 1.2 µM
  growth inhibition: 26%
[8]; at 3.7 µM
  growth inhibition: 13%
[8]; at 11.0 µM
  growth inhibition: 33%
[8]; at 33.0 µM
  growth inhibition: 96% (active)
[8]; at 100.0 µM
  growth inhibition: 95% (active)
[9]; [16]
  growth inhibition: -31%
[9]; [17]
  growth inhibition: 29%
[9]; at 50.0 µM
  growth inhibition: 90% (active)
[10]; at 1.2 µM
  growth inhibition: 61%
[10]; at 3.7 µM
  growth inhibition: 78% (active)
[10]; [16]
  growth inhibition: -13%
[10]; at 11.0 µM
  growth inhibition: 91% (active)
[10]; at 33.0 µM
  growth inhibition: 97% (active)
[10]; [17]
  growth inhibition: 90% (active)
[10]; at 50.0 µM
  growth inhibition: 91.3% (active)
[10]; at 100.0 µM
  growth inhibition: 95% (active)
[11]; at 1.2 µM
  growth inhibition: 5%
[11]; at 3.7 µM
  growth inhibition: 7%
[11]; at 11.0 µM
  growth inhibition: 53%
[11]; at 33.0 µM
  growth inhibition: 96% (active)
[11]; at 100.0 µM
  growth inhibition: 96% (active)
[12]; at 1.2 µM
  growth inhibition: 8%
[12]; at 3.7 µM
  growth inhibition: 9%
[12]; at 11.0 µM
  growth inhibition: 55%
[12]; at 33.0 µM
  growth inhibition: 96% (active)
[12]; at 100.0 µM
  growth inhibition: 95% (active)
[13]; at 1.2 µM
  growth inhibition: 15%
[13]; at 3.7 µM
  growth inhibition: 21%
[13]; at 11.0 µM
  growth inhibition: 66%
[13]; at 33.0 µM
  growth inhibition: 98% (active)
[13]; at 100.0 µM
  growth inhibition: 96% (active)
[14]; [16]
  growth inhibition: -37%
[14]; [17]
  growth inhibition: 79% (active)
[14]; at 50.0 µM
  growth inhibition: 90.2% (active)
[15]; at 1.2 µM
  growth inhibition: -2%
[15]; at 3.7 µM
  growth inhibition: -2%
[15]; at 11.0 µM
  growth inhibition: 20%
[15]; at 33.0 µM
  growth inhibition: 96% (active)
[15]; at 100.0 µM
  growth inhibition: 96% (active)

Source: PubChem BioAssay (NCI)
